PRMT1 FP inh = PRMT1 (human) inhibition, primary screen; recombinant PRMT1, activity-based probe fluorescence polarization; 1.3% of 370,000 active; inhibition, % at 2.79 µM;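 active = inhibition above about 21% made by adding two undisclosed values, limit read from the data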
NOD2-RIPK2 inh = NOD2-RIPK2 protein interaction inhibition; CHO BLA complementation NOD2-RIPK2, CCF4 ratio; 0.38% of 360,000 active; inhibition, % at 4.98 µM; in the data active = inhibition above about 21%;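 note: 0% = vehicle only and 100% = reference blocker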
TLR9-MyD88 block = TLR9-MyD88 interaction inhibition | Q9NR96+Q99836 | 0.21% of 340,000 active | CHO BLA complementation TLR9-MyD88, CCF4 FRET ratio | inhibition, % at 4.98 µM;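 active = inhibition above the mean over all tested compounds plus 3 SD, cut at about 21% in these data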;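 note: 0% = DMSO only wells and 100% = clavulanate BLA inhibitor control wells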
Exocytosis inh = lytic granule exocytosis inhibition. TALL-104 LAMP-1 surface exposure, flow cytometry; cells stimulated with thapsigargin and PMA. inhibition, % at 10 µM. 0.66% of 360,000 active. AID 651702;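 active = inhibition above about 55%, limit read from the data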
ABHD5-PLIN5 inh = ABHD5-PLIN5 protein interaction inhibition; AID 602281; inhibition, % at 4 µM; Split G. princeps luciferase complementation, luminescence, 4 h; 0.78% of 360,000 active; Q00G26+Q8WTS1;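 active = inhibition above the mean inhibition across every tested compound plus 3 SD, cut at about 22% in these data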;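 note: 0% = DMSO only wells and the 100% control is not disclosed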
TLR4 MyD88 comp = blocks binding of human TLR4 to MyD88 | O00206+Q99836 | HeLa CL3-4 TLR4/MyD88 BLA complementation, FRET ratio | inhibition, % at 8.4 µM | 0.18% of 200,000 active | AID 861; in the data active = inhibition above about 25%;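 note: 0% = vehicle and 100% = reference inhibitor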
PRMT1 confirm = confirmation of human PRMT1 inhibitors; shares compounds with PRMT1 FP inh; recombinant His-PRMT1, activity-based probe fluorescence polarization; inhibition, % at 2.79 µM; 42% of 3,300 active; AID 687036;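 active = mean inhibition across replicates above the hit cutoff derived for the earlier primary screen, cut at about 22% in these data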
Active calls of the source: *; · = no result shown. An excerpt weighted towards active compounds, which were near 2.6% of everything screened.

SMILES	PRMT1 FP inh	NOD2-RIPK2 inh	TLR9-MyD88 block	Exocytosis inh	ABHD5-PLIN5 inh	TLR4 MyD88 comp	PRMT1 confirm
ClCCN1CCN(c2ccnc3cc(Cl)ccc23)CC1	4	-11	2	23	1	·	·
CC1NCCC2(O)CCCCC12 (stereo unspecified)	5	-10	-5	-1	-1	8	·
COP(=S)(OC)SCN1C(=O)c2ccccc2C1=O	59*	1	7	11	-17	6	76*
NS(=O)(=O)c1ccc(-c2ccc(C=C3C(=O)NC(=S)NC3=O)o2)cc1	47*	·	·	·	·	·	68*
O=C1NC(=O)C(=Cc2ccccc2[N+](=O)[O-])C(=O)N1	14	-5	-11	-7	0	·	·
Nc1ccc2nonc2c1[N+](=O)[O-]	92*	2	-5	-2	0	-3	78*
CC1=CC(=C2C(=O)NC(=S)NC2=O)C=C(C(F)(F)F)N1CCc1ccccc1	·	·	·	·	·	2	·
